Measurements as given in PubChem BioAssay (EPA / NIEHS).
Calls of active or inactive are those of the source. Rule for the calls: active = hit-call score of the fitted dose curve at least 0.9, where 1 is the maximum; inactive = score below 0.9.

Assay: APR_HepG2_StressKinase_24hr: Apredica 24-hour HepG2 Assay for Stress Kinase (AID 2282922)
Settings: HepG2 stress kinase (phospho-c-Jun) imaging, actives raise or lower the signal
Experimental: APR_HepG2_24hr is a cell-based, multiplexed-readout assay that uses HepG2, a human liver cell line, with measurements taken at 24 hours after chemical dosing in a 384-well plate.APR_HepG2_StressKinase_24hr is one of 10 assay component(s) measured or calculated from the APR_HepG2_24hr assay. It is designed to make measurements of enzyme activity, a form of enzyme reporter, as detected with fluorescence intensity signals by HCS Fluorescent Imaging technology.Data from the assay component APR_HepG2_StressKinase_24hr was analyzed into 1 assay endpoint. This assay endpoint, APR_HepG2_StressKinase_24hr, was analyzed with bidirectional fitting relative to DMSO as the negative control and baseline of activity. Using a type of enzyme reporter, measures of protein for gain or loss-of-signal activity can be used to understand the signaling at the pathway-level as they relate to the gene . Furthermore, this assay endpoint can be referred to as a primary readout, because this assay has produced multiple assay endpoints where this one serves a signaling function. To generalize the intended target to other relatable targets, this assay endpoint is annotated to the cell cycle intended target family, where the subfamily is stress response.
Cells were treated with dimethyl sulfoxide (DMSO) as a solvent control at a final concentration of 0.5% v/v or with compounds in DMSO with a resulting final DMSO concentration of 0.5% v/v. Compound treatment was done at concentrations of 0.39, 0.78, 1.56, 3.12, 6.24, 12.5, 25, 50, 100, and 200 uM in duplicate on each plate. Cells were treated with compounds for 1, 24, or 72 hr. Carbonyl […] m-chloro-phenylhydrazone (CCCP) and taxol were used as positive controls for mitochondrial function and cytoskeletal stability, respectively; DMSO served as the negative control for this experiment. Cells were fixed by the direct addition of 50 uL formaldehyde in Hank's Balanced Salt Solution (HBSS) to a final concentration of 3.7%. After incubation in the fixation medium for 30 min at room temperature (293-298 K), cells were rinsed twice with HBSS and treated with cell permeabilization buffer (16 uL of 0.5% Triton X-100) for 10 min at room temperature (293-298 K) before labeling. For mitochondrial membrane potential and mitochondrial measurements, pre-fixed cells were incubated with 50 uL of MitoTracker Red CMXRos (Invitrogen) at a concentration of 250 nM for 30 min before fixation. In the remaining cases, post-fixed cells were labeled by incubation with a multiplexed mixture of primary antibodies in HBSS for 60 min at room temperature (293-298 K) to detect immunoreactivity of c-Jun (1:500), phospho-histone H3 (1:100), phospho-histone H2A.x (1:200), p53 (1:400), alpha-tubulin (1:200) and Hoechst 33342 (2 ug/mL). Cells were labeled for multiplexed imaging on two separate plates: a) Hoechst 33342, MitoTracker Red, phospho-histone H3, and alpha-tubulin, and b) Hoechst 33342, phospho-histone H2A.x, and c-Jun. A final rinse with HBSS (50 uL) was performed before analysis. The primary and secondary antibodies for the proteins were phospho-histone H3 (rabbit anti-phospho-histone H3 and FITC-donkey anti-rabbit IgG), phospho-histone H2A.x (mouse anti-phospho-histone H2A.x and FITC-donkey anti-mouse IgG), c-Jun (rabbit anti-phospho-c-Jun and Cy3-donkey anti-rabbit IgG), p53 (sheep anti-p53 and Cy5-donkey anti-sheep IgG), alpha-tubulin (mouse anti-alpha-tubulin and Cy5-donkey anti-mouse IgG). These antibodies are available as the CellCiphr HepG2 assay kit (Millipore).Digital images of each well were captured using a Cellomics ArrayScan VTI (Thermo Scientific Cellomics) (0.8 NA objective, 0.63x optical coupler, and XF-93 filter set) at 20x magnification. The images were acquired using the autofocus feature of the ArrayScan instrument, which entails the following steps. First, the camera focuses on channel 1 (Hoechst 33342), where nuclei are identified. Second, a Z offset of 1 um is used for capturing mitochondria (MitoTracker Red). […]

| SMILES | outcome |
| --- | --- |
| C=CCc1ccc(OC)c(OC)c1 | inactive |
| CCCCCCCCCCCCCCOS(=O)(=O)O | inactive |
| CN(C)C(=O)NC1(c2ccccc2)CCN(CCC[C@]2(c3ccc(Cl)c(Cl)c3)CCCN(C(=O)c3ccccc3)C2)CC1 | inactive |
| OCC(O)CO | inactive |
| CCCCC(CC)COC(=O)CCCCCCCC(=O)OCC(CC)CCCC (stereo not given) | inactive |
| Cc1occc(=O)c1O | inactive |
| CCOCCOCCO | inactive |
| CC(=O)O | inactive |
| CC(=O)O[C@]1(C(C)=O)CC[C@H]2[C@@H]3C=C(Cl)C4=CC(=O)[C@@H]5C[C@@H]5[C@]4(C)[C@H]3CC[C@@]21C | inactive |
| NC=O | inactive |
| N[C@@H](Cc1c[nH]c2ccccc12)C(=O)O | inactive |
| O=C(O)CC(O)(CC(=O)O)C(=O)O | inactive |
| COc1ccc(OC(F)(F)F)cc1CN[C@H]1CCCN[C@H]1c1ccccc1 | inactive |
| CCCCCCC(C=O)=Cc1ccccc1 | inactive |
| c1ccc2occc2c1 | inactive |
| O=C(NS(=O)(=O)/C=C/c1cccs1)c1ccc(F)cc1Br | inactive |
| CC(C)(C)c1ccccc1 | inactive |
| O=C(N[C@@H](c1ccccc1)[C@@H]1CCCCN1)c1cccc(C(F)(F)F)c1Cl | inactive |
| CCCCOC(=O)CCCCC(=O)OCCCC | inactive |
| NC1CCCCC1 | inactive |

| SMILES | outcome |
| --- | --- |
| CS(=O)(=O)c1ccc([C@@H](C[C@H]2CCC(=O)C2)C(=O)Nc2cnccn2)cc1Cl | inactive |
| CC(=O)CC(c1ccccc1)c1c(O)c2ccccc2oc1=O (stereo not given) | inactive |
| CCCCCCC(CCCCCCCCCCC(=O)OCC(COC(C)=O)OC(C)=O)OC(C)=O (stereo not given) | inactive |
| Cc1cc(Cc2ccc(N)c(C)c2)ccc1N | inactive |
| CN(C)CCCN(C)CCCN(C)C | inactive |
| OCC(CO)n1cnc(-c2ccc(F)cc2)c1-c1ccnc(Oc2ccccc2)n1 | inactive |
| Cc1cn([C@H]2C=C[C@@H](CO)O2)c(=O)[nH]c1=O | inactive |
| Cc1ccc(-c2cc(C(F)(F)F)nn2-c2ccc(S(N)(=O)=O)cc2)cc1 | inactive |
| O=C1NC(=O)C(c2ccccc2)(c2ccccc2)N1 | inactive |
| C#CC(O)C(CC)CCCC (stereo not given) | inactive |
| CC(C)OC(=O)C(C)(C)Oc1ccc(C(=O)c2ccc(Cl)cc2)cc1 | inactive |
| Nc1nc(=S)c2[nH]cnc2[nH]1 | inactive |
| Oc1ccc(O)cc1 | inactive |
| O=C1CCCCC1 | inactive |
| CC(C)NCC(O)c1ccc(O)c(O)c1 (stereo not given) | inactive |
| CC(C)(O)c1ccc(CNC(=O)c2cccnc2Oc2ccc(F)cc2)cc1 | inactive |
| CC(C)COC(=O)CCCCC(=O)OCC(C)C | inactive |
| CC(=O)S[C@H](C(=O)N[C@H]1Cc2ccccc2[C@H]2CCC[C@@H](C(=O)O)N2C1=O)C(C)C | inactive |
| CCCCCCCC(=O)OC | inactive |
| COC(=O)CCCC(=O)OC | inactive |
